Measurements published in PubChem BioAssay AID1159580 (chemical genetic matrix, 2015).
“And” between values parts separate entries of the source, which are not always exact repeats. Equal entries are not always repeated. Out of some 5,500 compounds screened, about 2,000 (36%) were called active. Inconclusive results (about 18%) are left out. No stated cut-off is given here; in the data, active means normalized growth mostly below about 0.91 (no sharp cut-off); inconclusive means no clear call, values can overlap the other calls; inactive means mostly above about 0.92. The list shows a part of the results.

Test: chemical genetic growth profiling, strain panel (AID 1159580);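 further: tested at 20 µM; growth read once vehicle control cultures reached saturation at 30 °C; 1 = growth at the plate median or of vehicle wells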
Details: growth OD

Measured: normalized growth

CN(C)c1ccc(O)c2c1C[C@H]1C[C@H]3[C@H](N(C)C)C(=O)C(C(N)=O)=C(O)[C@@]3(O)C(=O)C1=C2O
inactive: S. cerevisiae deletion strains, locus YAL013W, strain DEP1, stronger effect = lower value 0.988 | S. cerevisiae deletion strains, locus YBR021W, strain FUR4, stronger effect = lower value 0.915 | S. cerevisiae deletion strains, locus YBR229C, strain ROT2, stronger effect = lower value 0.947 | S. cerevisiae deletion strains, locus YCL029C, strain bik1, stronger effect = lower value 0.992 | S. cerevisiae deletion strains, locus YDL035C, strain GPR1, stronger effect = lower value 0.963 | S. cerevisiae deletion strains, locus YDL074C, strain BRE1, stronger effect = lower value 1 | S. cerevisiae deletion strains, locus YDL101C, strain DUN1, stronger effect = lower value 0.969 | S. cerevisiae deletion strains, locus YDL134C, strain PPH21, stronger effect = lower value 0.976 | S. cerevisiae deletion strains, locus YDL185W, strain tfp1, stronger effect = lower value 0.983 | S. cerevisiae deletion strains, locus YDL192W, strain arf1, stronger effect = lower value 0.962 | S. cerevisiae deletion strains, locus YDR101C, strain arx1, stronger effect = lower value 1 | S. cerevisiae deletion strains, locus YDR150W, strain NUM1, stronger effect = lower value 0.975 | S. cerevisiae deletion strains, locus YDR162C, strain NBP2, stronger effect = lower value 0.964 | S. cerevisiae deletion strains, locus YDR318W, strain mcm21, stronger effect = lower value 0.996 | S. cerevisiae deletion strains, locus YDR388W, stronger effect = lower value 0.997 | S. cerevisiae deletion strains, locus YDR502C, strain sam2, stronger effect = lower value 0.986 | S. cerevisiae deletion strains, locus YEL061C, strain CIN8, stronger effect = lower value 0.984 | S. cerevisiae deletion strains, locus YER110C, stronger effect = lower value 0.974 | S. cerevisiae deletion strains, locus YER155C, strain BEM2, stronger effect = lower value 1.03 | S. cerevisiae deletion strains, locus YER167W, strain BCK2, stronger effect = lower value 0.984 | S. cerevisiae deletion strains, locus YGL078C, strain dbp3, stronger effect = lower value 0.974 | S. cerevisiae deletion strains, locus YGL086W, strain mad1, stronger effect = lower value 0.98 | S. cerevisiae deletion strains, locus YGL248W, strain PDE1, stronger effect = lower value 0.974 | S. cerevisiae deletion strains, locus YGR078C, strain PAC10, stronger effect = lower value 0.966 | S. cerevisiae deletion strains, locus YGR135W, strain pre9, stronger effect = lower value 0.974 | S. cerevisiae deletion strains, locus YGR229C, strain SMI1, stronger effect = lower value 0.987 | S. cerevisiae deletion strains, locus YGR252W, strain gcn5, stronger effect = lower value 0.802 | S. cerevisiae deletion strains, locus YHR030C, strain SLT2, stronger effect = lower value 0.992 | S. cerevisiae deletion strains, locus YHR079C, strain IRE1 (second series), stronger effect = lower value 1 | S. cerevisiae deletion strains, locus YHR079C, strain IRE1, stronger effect = lower value 1.01 | S. cerevisiae deletion strains, locus YHR094C, strain hxt1, stronger effect = lower value 1.01 | S. cerevisiae deletion strains, locus YHR129C, strain ARP1, stronger effect = lower value 0.99 | S. cerevisiae deletion strains, locus YHR200W, strain rpn10, stronger effect = lower value 0.989 | S. cerevisiae deletion strains, locus YIL066C, strain RNR3, stronger effect = lower value 0.96 | S. cerevisiae deletion strains, locus YIL073C, strain SPO22, stronger effect = lower value 0.959 | S. cerevisiae deletion strains, locus YIL125W, strain kgd1, stronger effect = lower value 0.979 | S. cerevisiae deletion strains, locus YIR030C, strain dcg1, stronger effect = lower value 0.987 | S. cerevisiae deletion strains, locus YJL095W, strain BCK1, stronger effect = lower value 0.986 and 0.993 | S. cerevisiae deletion strains, locus YJL134W, strain LCB3, stronger effect = lower value 0.981 | S. cerevisiae deletion strains, locus YJL168C, strain set2, stronger effect = lower value 0.995 | S. cerevisiae deletion strains, locus YJL187C, strain SWE1 (second series), stronger effect = lower value 0.966 | S. cerevisiae deletion strains, locus YJR043C, strain POL32, stronger effect = lower value 0.992 | S. cerevisiae deletion strains, locus YJR066W, strain TOR1, stronger effect = lower value 0.941 | S. cerevisiae deletion strains, locus YJR075W, strain HOC1, stronger effect = lower value 1 | S. cerevisiae deletion strains, locus YKL009W, strain mrt4, stronger effect = lower value 0.974 | S. cerevisiae deletion strains, locus YKL068W, stronger effect = lower value 0.995 | S. cerevisiae deletion strains, locus YKL085W, strain MDH1 (second series), stronger effect = lower value 0.982 | S. cerevisiae deletion strains, locus YKL085W, strain MDH1, stronger effect = lower value 0.982 | S. cerevisiae deletion strains, locus YKL190W, strain CNB1, stronger effect = lower value 0.998 | S. cerevisiae deletion strains, locus YKR001C, strain vps1, stronger effect = lower value 0.966 | S. cerevisiae deletion strains, locus YLR039C, strain RIC1, stronger effect = lower value 0.937 | S. cerevisiae deletion strains, locus YLR058C, strain SHM2, stronger effect = lower value 0.957 | S. cerevisiae deletion strains, locus YLR102C, strain apc9, stronger effect = lower value 0.989 | S. cerevisiae deletion strains, locus YLR113W, strain HOG1, stronger effect = lower value 1.01 | S. cerevisiae deletion strains, locus YLR262C, strain YPT6, stronger effect = lower value 0.895 | S. cerevisiae deletion strains, locus YLR268W, strain sec22, stronger effect = lower value 1.04 | S. cerevisiae deletion strains, locus YLR330W, strain CHS5, stronger effect = lower value 0.989 | S. cerevisiae deletion strains, locus YLR342W, strain FKS1 (second series), stronger effect = lower value 0.851 | S. cerevisiae deletion strains, locus YLR371W, strain rom2, stronger effect = lower value 0.98 | S. cerevisiae deletion strains, locus YLR418C, strain cdc73, stronger effect = lower value 0.909 | S. cerevisiae deletion strains, locus YML016C, strain PPZ1, stronger effect = lower value 0.974 | S. cerevisiae deletion strains, locus YML032C, strain rad52, stronger effect = lower value 1 | S. cerevisiae deletion strains, locus YML124C, strain tub3, stronger effect = lower value 0.991 | S. cerevisiae deletion strains, locus YMR078C, strain ctf18, stronger effect = lower value 0.993 | S. cerevisiae deletion strains, locus YMR223W, strain ubp8, stronger effect = lower value 0.934 | S. cerevisiae deletion strains, locus YMR263W, strain SAP30, stronger effect = lower value 0.991 | S. cerevisiae deletion strains, locus YMR307W, strain GAS1, stronger effect = lower value 0.879 | S. cerevisiae deletion strains, locus YNL067W, strain RPL9B, stronger effect = lower value 1 | S. cerevisiae deletion strains, locus YNL128W, strain TEP1, stronger effect = lower value 0.922 | S. cerevisiae deletion strains, locus YNL153C, strain GIM3, stronger effect = lower value 0.985 | S. cerevisiae deletion strains, locus YNL183C, strain NPR1, stronger effect = lower value 0.968 | S. cerevisiae deletion strains, locus YNL233W, strain BNI4, stronger effect = lower value 1 | S. cerevisiae deletion strains, locus YNL250W, strain rad50, stronger effect = lower value 0.975 | S. cerevisiae deletion strains, locus YNL271C, strain bni1, stronger effect = lower value 0.989 | S. cerevisiae deletion strains, locus YNL298W, strain CLA4, stronger effect = lower value 0.987 | S. cerevisiae deletion strains, locus YNL307C, strain MCK1, stronger effect = lower value 0.997 | S. cerevisiae deletion strains, locus YNL322C, strain KRE1, stronger effect = lower value 0.993 | S. cerevisiae deletion strains, locus YNR052C, strain pop2, stronger effect = lower value 0.978 | S. cerevisiae deletion strains, locus YOL006C, strain TOP1, stronger effect = lower value 0.887 | S. cerevisiae deletion strains, locus YOL012C, strain htz1 0.571 | S. cerevisiae deletion strains, locus YOL147C, strain pex11, stronger effect = lower value 0.994 | S. cerevisiae deletion strains, locus YOR061W, strain CKA2, stronger effect = lower value 0.967 | S. cerevisiae deletion strains, locus YOR069W, strain VPS5, stronger effect = lower value 0.985 | S. cerevisiae deletion strains, locus YOR136W, strain idh2, stronger effect = lower value 0.978 | S. cerevisiae deletion strains, locus YOR144C, strain elg1, stronger effect = lower value 0.996 | S. cerevisiae deletion strains, locus YOR184W, strain ser1, stronger effect = lower value 0.985 | S. cerevisiae deletion strains, locus YOR231W, strain MKK1, stronger effect = lower value 1.01 | S. cerevisiae deletion strains, locus YOR316C, strain cot1, stronger effect = lower value 0.998 | S. cerevisiae deletion strains, locus YPL055C, strain LGE1, stronger effect = lower value 0.958 | S. cerevisiae deletion strains, locus YPL241C, strain CIN2, stronger effect = lower value 0.981 | S. cerevisiae deletion strains, locus YPL256C, strain CLN2, stronger effect = lower value 1.01 | S. cerevisiae deletion strains, locus YPR119W, strain clb2, stronger effect = lower value 0.996 | S. cerevisiae deletion strains, locus YPR141C, strain kar3, stronger effect = lower value 0.997 | S. cerevisiae deletion strains, locus YPR163C, strain tif3, stronger effect = lower value 0.99 | S. cerevisiae deletion strains, locus YPR167C, strain met16, stronger effect = lower value 1 | S. cerevisiae deletion strains, strain wtn01, stronger effect = lower value 1.02 | S. cerevisiae strains, strain wild type, stronger effect = lower value 0.981
